# Data from PubChem BioAssay (Tox21).
# Values without a mark were called inactive. Results filed as inconclusive are left out. A call without a number means that no potency is given here. Calls of active or inactive are those of the source. Unless noted, calls come from the whole dose curve; as a rule, active = well fitted curve in the direction sought with a large enough effect in the repeat runs; inconclusive = weak or mixed curves; inactive = no such curve, though single readings can be large; an effect the other way counts as inactive or inconclusive.
# Assays:
# [1] = qHTS assay to identify small molecule agonists of the TGF-beta/Smad signaling pathway - cell viability counter screen (AID 1346829); note: top concentration of the series differs between compounds; nearly all actives have a fitted effect of over 45% in size
# Procedure, shortened: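 Same-well cytotoxicity: CellTiter-Glo added after the 2 hr room-temperature beta-lactamase substrate step, luminescence measured 30 min later; cells had 5 hr of compound at 37 C.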
# [2] = qHTS assay to identify small molecule agonists of the TGF-beta/Smad signaling pathway (AID 1346859; active = well fitted activation curve with a large enough effect in the signal ratio in the repeat runs, not every such curve was filed as active; the % refers to the signal ratio; note: series mostly up to about 77 µM)
# Procedure, shortened: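 Screening used HEK 293T SBE-bla cells at 4,000/well. Test agents: 5 hr, 37 C. Detection: FRET substrate, 2 hr RT, then excitation 405 nm with emissions at 460 and 530 nm.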
# [3] = molecular target: Thyrotropin-releasing hormone receptor (Homo sapiens) (UniProt P34981); experiment: qHTS assay to identify small molecule antagonists of the thyrotropin-releasing hormone receptor (TRHR) signaling pathway (AID 1346877; active = well fitted inhibition curve with a large enough effect in the repeat runs, not every such curve was filed as active; note: series mostly up to about 51 µM)
# Chain of Thyrotropin-releasing hormone receptor (Homo sapiens) (P34981 whole entry, looked up): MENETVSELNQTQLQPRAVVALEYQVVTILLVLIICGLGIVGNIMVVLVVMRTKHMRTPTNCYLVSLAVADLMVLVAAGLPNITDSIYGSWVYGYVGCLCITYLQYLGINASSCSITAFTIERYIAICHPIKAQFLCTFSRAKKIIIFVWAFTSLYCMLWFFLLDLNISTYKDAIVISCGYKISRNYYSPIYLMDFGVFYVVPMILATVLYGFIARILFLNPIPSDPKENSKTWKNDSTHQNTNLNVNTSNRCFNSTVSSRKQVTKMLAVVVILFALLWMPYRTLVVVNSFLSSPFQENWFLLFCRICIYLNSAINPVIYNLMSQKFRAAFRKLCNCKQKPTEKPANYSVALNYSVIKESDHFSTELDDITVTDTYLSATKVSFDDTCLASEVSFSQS
# Procedure, shortened: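 TRHR-expressing HEK293 cells were seeded, cultured 18 h at 37 °C, then loaded with calcium dye for 2 h. Compounds were pre-incubated 5 min at room temperature before 1 nM TRH (final) was added, and kinetic fluorescence was recorded for 3 min.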
# [4] = molecular target: Thyrotropin-releasing hormone receptor (Homo sapiens) (UniProt P34981); experiment: qHTS assay to identify small molecule agonists of the thyrotropin-releasing hormone receptor (TRHR) signaling pathway (AID 1346891; calls by dose curve; note: series mostly up to about 58 µM)
# Procedure, shortened: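 Readout was intracellular calcium fluorescence in TRHR-Hek293 cells. Cells were incubated 18 h, dye-loaded 2 h at 37 °C, and treated with compound in agonist mode.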
# [5] = Human pregnane X receptor (PXR) small molecule agonists, qHTS cell viability counter screen (AID 1346977); note: nearly all actives have a fitted effect of over 50% in size; note: potency is the fitted concentration of half-maximal effect
# Procedure, shortened: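 In each well, the PXR reporter HepG2 line was checked for viability: CellTiter-Fluor reagent added 23hr post-dosing, fluorescence read after 1hr incubation at 37C.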
# [6] = Caspase-3/7 induction in CHO-K1 cells by small molecules, qHTS cell viability counter screen (AID 1346979); note: nearly all actives have a fitted effect of over 35% in size; note: potency is the fitted concentration of half-maximal effect
# Procedure, shortened: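 Following a 5hr settling period, CHO-K1 cells at 1,500 per well received DMSO-dissolved compounds. Cell viability was quantified 16hr later by CellTiter-Fluor fluorescence, measured after 1hr with reagent at 37C.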
# [7] = Caspase-3/7 induction in CHO-K1 cells by small molecules, qHTS assay (AID 1346980); note: nearly all actives have a fitted effect of over 15% in size
# Procedure, shortened: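 Wild-type cells were seeded at 1,500 per well and settled 5 hr at 37 C, 5% CO2, then exposed to DMSO-dissolved compounds for 17 hr. Caspase-Glo 3/7 reagent was added, and luminescence was read after 30min at room temperature.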
# [8] = Caspase-3/7 induction in HepG2 cells by small molecules, qHTS cell viability counter screen (AID 1346981); note: nearly all actives have a fitted effect of over 30% in size; note: potency is the fitted concentration of half-maximal effect
# Procedure, shortened: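 Wild-type HepG2 cells (2,000/well) were allowed to settle for 5 hr at 37 C, 5% CO2, then dosed with compounds in DMSO by pin transfer. After 16 hr at 37 C, CellTiter-Fluor was added and fluorescence read 1 hr later.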
# [9] = molecular target: Nuclear receptor subfamily 1 group I member 2 (Homo sapiens) (UniProt O75469); experiment: Human pregnane X receptor (PXR) small molecule agonists, qHTS assay (AID 1346982); note: nearly all actives have a fitted effect of over 35% in size; note: potency is the fitted concentration of half-maximal effect
# Chain of Nuclear receptor subfamily 1 group I member 2 (Homo sapiens) (O75469 whole entry, looked up): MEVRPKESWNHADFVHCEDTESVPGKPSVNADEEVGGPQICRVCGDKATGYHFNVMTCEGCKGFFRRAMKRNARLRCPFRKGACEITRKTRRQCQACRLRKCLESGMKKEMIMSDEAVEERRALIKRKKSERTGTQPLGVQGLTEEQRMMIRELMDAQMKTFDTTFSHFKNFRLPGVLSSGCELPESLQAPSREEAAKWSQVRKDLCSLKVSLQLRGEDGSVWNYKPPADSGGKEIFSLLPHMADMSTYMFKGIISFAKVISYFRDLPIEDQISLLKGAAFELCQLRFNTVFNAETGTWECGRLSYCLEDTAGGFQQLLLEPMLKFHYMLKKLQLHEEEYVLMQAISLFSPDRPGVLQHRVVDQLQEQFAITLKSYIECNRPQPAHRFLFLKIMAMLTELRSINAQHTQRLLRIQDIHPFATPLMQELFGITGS
# Procedure, shortened: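 PXR-Luc HepG2 cells (CYP3A4 promoter-driven luciferase) were seeded in medium with 5% charcoal-stripped FBS, left 5 hr at 37 C, then exposed to compounds in DMSO for 24 hr. Luminescence was read after ONE-Glo addition.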
# [10] = Caspase-3/7 induction in HepG2 cells by small molecules, qHTS assay (AID 1346978); note: nearly all actives have a fitted effect of over 15% in size
# Procedure, shortened: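 Wild-type HepG2 cells (2,000/well) were settled 5 h at 37 C, 5% CO2, then exposed to compounds in DMSO for 17 h. Caspase-3/7 activity was read by luminescence 30 min after adding Caspase-Glo 3/7 reagent at room temperature.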
Structure (SMILES),outcome [1],outcome [2],outcome [3],outcome [4],Potency [5],Potency [6],outcome [7],Potency [8],Potency [9],outcome [10]
C=CCOc1c(Br)cc(Br)cc1Br,inactive,inactive,inactive,inactive,inactive,inactive,inactive,inactive,inactive,
CCCCCCCCCCCCCC(=O)OC,inactive,inactive,inactive,inactive,inactive,inactive,inactive,inactive,inactive,
O=C1OC(=O)c2ccccc21,inactive,inactive,inactive,inactive,inactive,,inactive,inactive,inactive,inactive
OCCCCCCCl,inactive,inactive,inactive,inactive,,inactive,inactive,inactive,inactive,inactive
CCOC(=O)CC(CC(=O)OCC)(OC(C)=O)C(=O)OCC,inactive,inactive,inactive,inactive,,,inactive,inactive,,inactive
FC(F)(F)/C(=N\OCC1OCCO1)c1ccc(Cl)cc1,inactive,inactive,inactive,inactive,,inactive,inactive,inactive,inactive,inactive
CCN(CCO)c1cccc(C)c1,inactive,inactive,inactive,inactive,inactive,,inactive,inactive,inactive,inactive
CC(C)=CC(C)(C)C,inactive,inactive,inactive,inactive,inactive,,inactive,inactive,inactive,inactive
COc1cc([N+](=O)[O-])ccc1N,inactive,inactive,inactive,inactive,61.1 µM (active),,inactive,54.5 µM (active),inactive,inactive
O=C(O)c1ccccc1C(=O)Nc1ccc(S(=O)(=O)Nc2nccs2)cc1,inactive,inactive,inactive,inactive,inactive,,inactive,inactive,inactive,inactive
CC(C)CCCCCCOC(=O)C1CCCCC1C(=O)OCCCCCCC(C)C (centres undefined),inactive,inactive,inactive,inactive,inactive,inactive,inactive,inactive,inactive,
CCOC(=O)CC#N,inactive,inactive,inactive,inactive,,,inactive,inactive,inactive,inactive
O=C(O)/C=C/c1ccccc1,inactive,inactive,inactive,inactive,inactive,,inactive,inactive,inactive,inactive
Nc1ccnc(=O)[nH]1,inactive,inactive,inactive,inactive,,inactive,inactive,inactive,inactive,inactive
Nc1nc(=O)n([C@@H]2O[C@H](CO)[C@@H](O)[C@@H]2F)cc1I,inactive,inactive,inactive,inactive,inactive,inactive,inactive,inactive,inactive,
CCC(=O)c1ccc(O)cc1,inactive,inactive,inactive,inactive,inactive,,inactive,,inactive,
CC(C)(C)c1ccc(C=O)cc1,inactive,inactive,inactive,inactive,,inactive,inactive,inactive,inactive,inactive
O=S(=O)(O)SSS(=O)(=O)O,inactive,inactive,inactive,inactive,,inactive,inactive,inactive,inactive,inactive
Cc1cccc(NC(=S)N(C)C)c1,inactive,inactive,inactive,inactive,,inactive,inactive,inactive,,

Structure (SMILES),outcome [1],outcome [2],outcome [3],outcome [4],Potency [5],Potency [6],outcome [7],Potency [8],Potency [9],outcome [10]
CCCCCCCCCCCCC,inactive,inactive,inactive,inactive,inactive,inactive,inactive,inactive,inactive,
CC(C)(C)NCCO,inactive,inactive,inactive,inactive,inactive,,inactive,inactive,inactive,inactive
C[C@@H]1C[C@H]2[C@@H]3C[C@H](F)C4=CC(=O)C=C[C@]4(C)[C@@]3(F)[C@@H](O)C[C@]2(C)[C@@]1(O)C(=O)CO,inactive,inactive,inactive,inactive,,inactive,inactive,inactive,,inactive
COc1cc(C=O)ccc1OC(=O)C(C)C,inactive,inactive,inactive,inactive,inactive,,inactive,inactive,inactive,inactive
Cc1ccc(S(=O)(=O)NC(=O)NC2CCCCCCC2)cc1,inactive,inactive,inactive,inactive,inactive,,inactive,inactive,inactive,inactive
NC(=O)NNC(N)=O,inactive,inactive,inactive,inactive,inactive,,inactive,inactive,inactive,inactive
CCC(O)C(C)(C)C (centres undefined),inactive,inactive,,inactive,inactive,inactive,inactive,inactive,inactive,inactive
CC(C)CCC(=O)CCC(C)C,inactive,inactive,,inactive,inactive,inactive,inactive,inactive,inactive,inactive
CC(=O)c1ccc(OCC(=O)N2CCCCC2)cc1,inactive,inactive,,inactive,inactive,inactive,inactive,inactive,,inactive
CCCOCCOCCOCCO,inactive,inactive,,inactive,,inactive,inactive,inactive,inactive,inactive
O=C(O)c1c(Cl)ccc(Cl)c1Cl,inactive,inactive,,inactive,inactive,inactive,inactive,inactive,inactive,
CC(=O)OCC(=O)[C@@]1(O)[C@H](OC(C)=O)C[C@H]2[C@@H]3CCC4=CC(=O)C=C[C@]4(C)[C@@]3(F)[C@@H](O)C[C@@]21C,inactive,inactive,,inactive,inactive,inactive,inactive,inactive,inactive,inactive
C=CCOC(=O)c1ccc(C(=O)OCC=C)c(C(=O)OCC=C)c1,inactive,inactive,,inactive,inactive,inactive,inactive,inactive,inactive,inactive
CCNC(=O)NCCCOc1cccc(CN2CCCCC2)c1,inactive,inactive,,inactive,inactive,,inactive,inactive,29.8 µM (active),inactive
C=C(C)C(=O)OCCCCCCOC(=O)C(=C)C,inactive,inactive,,inactive,inactive,inactive,inactive,inactive,inactive,inactive
COc1ccc(NS(=O)(=O)c2ccc(N)cc2)nn1,inactive,inactive,,inactive,inactive,inactive,inactive,inactive,,inactive
CC(=O)OC(C(=O)c1ccccc1)c1ccccc1 (centres undefined),inactive,inactive,,,inactive,inactive,inactive,inactive,,inactive
CC1=NN(c2ccc(S(=O)(=O)O)cc2)C(=O)C1N=Nc1ccccc1 (centres undefined),inactive,inactive,,inactive,,48.6 µM (active),inactive,61.1 µM (active),inactive,inactive
Cn1c(=O)c2c(ncn2CC2OCCO2)n(C)c1=O,inactive,inactive,,inactive,inactive,inactive,inactive,inactive,inactive,inactive

Structure (SMILES),outcome [1],outcome [2],outcome [3],outcome [4],Potency [5],Potency [6],outcome [7],Potency [8],Potency [9],outcome [10]
CC(C)C(=O)Nc1cccc(C(F)(F)F)c1,inactive,inactive,,inactive,inactive,,inactive,inactive,inactive,inactive
CC(CC(=O)O)CC(C)(C)C (centres undefined),inactive,inactive,,inactive,,,inactive,inactive,inactive,inactive
O=C(COCCOCCOCC(=O)Nc1c(I)cc(I)c(C(=O)O)c1I)Nc1c(I)cc(I)c(C(=O)O)c1I,inactive,inactive,,inactive,inactive,inactive,inactive,inactive,inactive,inactive
CCCCCCCCCCCCOC(C)=O,inactive,inactive,,inactive,,inactive,inactive,inactive,inactive,inactive
CC(=O)Nc1ncc([N+](=O)[O-])s1,inactive,inactive,,inactive,inactive,inactive,inactive,inactive,inactive,inactive
O=C(/C=C/c1ccccc1)NCCO,inactive,inactive,inactive,,inactive,,inactive,inactive,inactive,inactive
CC(C)SCc1ccco1,inactive,inactive,,inactive,inactive,inactive,inactive,,inactive,inactive
CCC(C)N (centres undefined),inactive,inactive,,inactive,inactive,inactive,inactive,inactive,inactive,inactive
Cc1ncc([N+](=O)[O-])n1CC(O)CCl (centres undefined),inactive,inactive,,inactive,inactive,inactive,inactive,inactive,,inactive
NS(=O)(=O)c1ccccc1OC(F)(F)F,inactive,inactive,,inactive,inactive,inactive,inactive,inactive,inactive,inactive
CC(C)CCCC(C)CC=O (centres undefined),inactive,inactive,inactive,,inactive,,inactive,inactive,inactive,inactive
COc1ccc(/C=N/NC(=O)c2ccncc2)cc1OC,inactive,inactive,,inactive,,inactive,inactive,inactive,inactive,inactive
CC(=O)/C=C/c1ccco1,inactive,inactive,,inactive,inactive,inactive,inactive,inactive,inactive,inactive
COC(OC)C(C)c1ccccc1 (centres undefined),inactive,inactive,,inactive,inactive,inactive,inactive,inactive,inactive,
CC(C)COC(=O)/C=C/c1ccccc1,inactive,inactive,,,inactive,inactive,inactive,inactive,inactive,inactive
CCC1COC(=O)O1 (centres undefined),inactive,inactive,,inactive,inactive,inactive,inactive,inactive,inactive,inactive
SCCSCCS,inactive,inactive,,inactive,inactive,,inactive,inactive,,inactive
NS(=O)(=O)c1ccc(Cl)c(S(N)(=O)=O)c1,inactive,inactive,,inactive,inactive,inactive,inactive,inactive,inactive,
